Measurements reported in PubChem BioAssay AID1159580 (chemical genetic matrix, 2015).
Values joined by “and” are separate entries in the source; they are usually repeats but may differ in a detail not shown here. Equal entries are not always repeated. Out of some 5,500 compounds screened, about 2,000 (36%) were called active. Roughly 18% stayed inconclusive and do not appear here. Rule as the data show it: active = normalized growth mostly below about 0.91 (no sharp cut-off); inconclusive = no clear call, values can overlap the other calls; inactive = mostly above about 0.92. The list shows a part of the results.

Experiment: chemical genetic growth profiling, strain panel (AID 1159580);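 also: tested at 20 µM; growth read once vehicle control cultures reached saturation at 30 °C; 1 = growth at the plate median or of vehicle wells; lower values mean less growth of the strain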
Details: growth OD

Measured: normalized growth

CC(=O)O[C@@H]1CC[C@@]2(C)C(C[C@@H](OC(C)=O)[C@@]3(C)C4=CC(=O)O[C@@H](c5ccoc5)[C@]4(C)CCC23)C1(C)C (stereo partly drawn)
inactive: S. cerevisiae deletion strains, locus YBR021W, strain FUR4, active compounds read low 1.01 | S. cerevisiae deletion strains, locus YBR229C, strain ROT2, active compounds read low 1.01 | S. cerevisiae deletion strains, locus YCL029C, strain bik1, active compounds read low 0.99 | S. cerevisiae deletion strains, locus YDL035C, strain GPR1, active compounds read low 1.03 | S. cerevisiae deletion strains, locus YDL074C, strain BRE1, active compounds read low 1 | S. cerevisiae deletion strains, locus YDL101C, strain DUN1, active compounds read low 1.01 | S. cerevisiae deletion strains, locus YDL134C, strain PPH21, active compounds read low 1.01 | S. cerevisiae deletion strains, locus YDL185W, strain tfp1, active compounds read low 0.996 | S. cerevisiae deletion strains, locus YDL192W, strain arf1, active compounds read low 1 | S. cerevisiae deletion strains, locus YDR101C, strain arx1, active compounds read low 1 | S. cerevisiae deletion strains, locus YDR162C, strain NBP2, active compounds read low 1.02 | S. cerevisiae deletion strains, locus YDR318W, strain mcm21, active compounds read low 1 | S. cerevisiae deletion strains, locus YDR388W, active compounds read low 1 | S. cerevisiae deletion strains, locus YDR502C, strain sam2, active compounds read low 0.983 | S. cerevisiae deletion strains, locus YEL061C, strain CIN8, active compounds read low 1.02 | S. cerevisiae deletion strains, locus YER110C, active compounds read low 1 | S. cerevisiae deletion strains, locus YER155C, strain BEM2, active compounds read low 1.02 | S. cerevisiae deletion strains, locus YER167W, strain BCK2, active compounds read low 1.02 | S. cerevisiae deletion strains, locus YGL078C, strain dbp3, active compounds read low 0.994 | S. cerevisiae deletion strains, locus YGL086W, strain mad1, active compounds read low 1.02 | S. cerevisiae deletion strains, locus YGL248W, strain PDE1, active compounds read low 0.999 | S. cerevisiae deletion strains, locus YGR135W, strain pre9, active compounds read low 0.973 | S. cerevisiae deletion strains, locus YGR252W, strain gcn5, active compounds read low 0.918 | S. cerevisiae deletion strains, locus YHR030C, strain SLT2, active compounds read low 0.962 | S. cerevisiae deletion strains, locus YHR079C, strain IRE1 (second series), active compounds read low 1 | S. cerevisiae deletion strains, locus YHR079C, strain IRE1, active compounds read low 0.998 | S. cerevisiae deletion strains, locus YHR094C, strain hxt1, active compounds read low 0.998 | S. cerevisiae deletion strains, locus YHR129C, strain ARP1, active compounds read low 1.02 | S. cerevisiae deletion strains, locus YHR200W, strain rpn10, active compounds read low 0.976 | S. cerevisiae deletion strains, locus YIL066C, strain RNR3, active compounds read low 1.03 | S. cerevisiae deletion strains, locus YIL073C, strain SPO22, active compounds read low 0.996 | S. cerevisiae deletion strains, locus YIL125W, strain kgd1, active compounds read low 1 | S. cerevisiae deletion strains, locus YIR030C, strain dcg1, active compounds read low 1 | S. cerevisiae deletion strains, locus YJL095W, strain BCK1, active compounds read low 0.986 and 0.998 | S. cerevisiae deletion strains, locus YJL134W, strain LCB3, active compounds read low 1.02 | S. cerevisiae deletion strains, locus YJL168C, strain set2, active compounds read low 1 | S. cerevisiae deletion strains, locus YJL187C, strain SWE1 (second series), active compounds read low 1 | S. cerevisiae deletion strains, locus YJR066W, strain TOR1, active compounds read low 0.918 | S. cerevisiae deletion strains, locus YKL009W, strain mrt4, active compounds read low 1.05 | S. cerevisiae deletion strains, locus YKL068W, active compounds read low 1 | S. cerevisiae deletion strains, locus YKL085W, strain MDH1 (second series), active compounds read low 1.03 | S. cerevisiae deletion strains, locus YKL085W, strain MDH1, active compounds read low 1.03 | S. cerevisiae deletion strains, locus YKL190W, strain CNB1, active compounds read low 1.02 | S. cerevisiae deletion strains, locus YKR001C, strain vps1, active compounds read low 0.998 | S. cerevisiae deletion strains, locus YLR039C, strain RIC1, active compounds read low 1.04 | S. cerevisiae deletion strains, locus YLR058C, strain SHM2, active compounds read low 1.01 | S. cerevisiae deletion strains, locus YLR102C, strain apc9, active compounds read low 0.998 | S. cerevisiae deletion strains, locus YLR113W, strain HOG1, active compounds read low 0.981 | S. cerevisiae deletion strains, locus YLR268W, strain sec22, active compounds read low 0.99 | S. cerevisiae deletion strains, locus YLR371W, strain rom2, active compounds read low 1.01 | S. cerevisiae deletion strains, locus YLR418C, strain cdc73, active compounds read low 0.909 | S. cerevisiae deletion strains, locus YML016C, strain PPZ1, active compounds read low 1.02 | S. cerevisiae deletion strains, locus YML032C, strain rad52, active compounds read low 1 | S. cerevisiae deletion strains, locus YML124C, strain tub3, active compounds read low 0.999 | S. cerevisiae deletion strains, locus YMR078C, strain ctf18, active compounds read low 1.01 | S. cerevisiae deletion strains, locus YMR223W, strain ubp8, active compounds read low 0.988 | S. cerevisiae deletion strains, locus YMR307W, strain GAS1, active compounds read low 0.953 | S. cerevisiae deletion strains, locus YNL067W, strain RPL9B, active compounds read low 1 | S. cerevisiae deletion strains, locus YNL183C, strain NPR1, active compounds read low 0.931 | S. cerevisiae deletion strains, locus YNL233W, strain BNI4, active compounds read low 0.993 | S. cerevisiae deletion strains, locus YNL250W, strain rad50, active compounds read low 0.992 | S. cerevisiae deletion strains, locus YNL271C, strain bni1, active compounds read low 1 | S. cerevisiae deletion strains, locus YNL298W, strain CLA4, active compounds read low 0.989 | S. cerevisiae deletion strains, locus YNL307C, strain MCK1, active compounds read low 0.993 | S. cerevisiae deletion strains, locus YNR052C, strain pop2, active compounds read low 0.993 | S. cerevisiae deletion strains, locus YOL006C, strain TOP1, active compounds read low 0.986 | S. cerevisiae deletion strains, locus YOL012C, strain htz1 0.707 | S. cerevisiae deletion strains, locus YOL147C, strain pex11, active compounds read low 1 | S. cerevisiae deletion strains, locus YOR061W, strain CKA2, active compounds read low 1.02 | S. cerevisiae deletion strains, locus YOR069W, strain VPS5, active compounds read low 1.02 | S. cerevisiae deletion strains, locus YOR136W, strain idh2, active compounds read low 0.996 | S. cerevisiae deletion strains, locus YOR144C, strain elg1, active compounds read low 1.01 | S. cerevisiae deletion strains, locus YOR184W, strain ser1, active compounds read low 1.01 | S. cerevisiae deletion strains, locus YOR231W, strain MKK1, active compounds read low 0.999 | S. cerevisiae deletion strains, locus YOR316C, strain cot1, active compounds read low 0.999 | S. cerevisiae deletion strains, locus YPL055C, strain LGE1, active compounds read low 0.997 | S. cerevisiae deletion strains, locus YPL256C, strain CLN2, active compounds read low 0.973 | S. cerevisiae deletion strains, locus YPR119W, strain clb2, active compounds read low 1 | S. cerevisiae deletion strains, locus YPR141C, strain kar3, active compounds read low 0.993 | S. cerevisiae deletion strains, locus YPR163C, strain tif3, active compounds read low 0.988 | S. cerevisiae deletion strains, locus YPR167C, strain met16, active compounds read low 0.995 | S. cerevisiae deletion strains, strain wtn01, active compounds read low 0.986 | S. cerevisiae strains, strain wild type, active compounds read low 1.02
